Where “and” joins values, the source holds several entries; their conditions need not be identical. Equal entries are not always repeated. Inconclusive results are not listed. More than one record can exist for a structure, and the calls need not agree. Calls of active or inactive are those of the source. Unless noted, calls come from the whole dose curve; as a rule, active = well fitted curve in the direction sought with a large enough effect in the repeat runs; inconclusive = weak or mixed curves; inactive = no such curve, though single readings can be large; an effect the other way counts as inactive or inconclusive.
Columns and labels:
[1] = qHTS assay to identify small molecule antagonists of the estrogen related receptor (ERR) signaling pathway from Tox21 library - cell viability counter screen (AID 1224834); note: nearly all actives have a fitted effect of over 30% in size; note: potency is the fitted concentration of half-maximal effect
Procedure, shortened: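 Multiplexed viability counter screen in ERR cells: 17.5 h compound exposure at 37 C, CellTiter-Fluor added, 30 min at 37 C/5% CO2, fluorescence read.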

[2] = molecular target: Luciferin 4-monooxygenase (Photinus pyralis) (UniProt P08659); experiment: qHTS assay to identify small molecule inhibitors of firefly luciferase (AID 1224835); note: nearly all actives have a fitted effect of over 25% in size; note: potency is the fitted concentration of half-maximal effect
Chain of Luciferin 4-monooxygenase (Photinus pyralis) (P08659 whole entry, looked up): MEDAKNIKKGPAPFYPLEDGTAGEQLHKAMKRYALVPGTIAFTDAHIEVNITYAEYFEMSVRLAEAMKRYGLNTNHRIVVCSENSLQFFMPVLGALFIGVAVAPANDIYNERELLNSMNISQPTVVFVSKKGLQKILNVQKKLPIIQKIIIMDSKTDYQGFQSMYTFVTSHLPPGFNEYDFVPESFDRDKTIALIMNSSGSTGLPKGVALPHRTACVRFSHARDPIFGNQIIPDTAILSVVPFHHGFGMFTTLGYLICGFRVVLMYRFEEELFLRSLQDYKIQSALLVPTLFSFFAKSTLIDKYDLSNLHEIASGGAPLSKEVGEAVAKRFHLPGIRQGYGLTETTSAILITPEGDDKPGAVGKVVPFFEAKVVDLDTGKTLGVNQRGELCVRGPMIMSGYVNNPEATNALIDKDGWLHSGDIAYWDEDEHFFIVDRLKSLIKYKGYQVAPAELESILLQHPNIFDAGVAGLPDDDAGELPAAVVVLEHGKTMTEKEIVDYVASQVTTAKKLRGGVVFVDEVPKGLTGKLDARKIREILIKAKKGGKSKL
Procedure, shortened: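 Quantitative HTS format; KM concentrations of both substrates. Purified P. pyralis FLuc activity quantified from luminescence images.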

[3] = qHTS assay to identify small molecule agonists of the constitutive androstane receptor (CAR) signaling pathway - cell viability counter screen (AID 1224836); note: % is set by controls: 0 for no effect and ±100 for the full control effect; nearly all actives have a fitted effect of over 45% in size
Procedure, shortened: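 HepG2 cells stably carrying hCAR and a CYP2B6-2.2kb reporter; 15-concentration compounds plus PK11195 (final 0.75 uM), 23 hr at 37 C/5% CO2. Viability read by CellTiter-Fluor fluorescence.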

[4] = qHTS assay to identify small molecule antagonists of the constitutive androstane receptor (CAR) signaling pathway - cell viability counter screen (AID 1224837); note: % is set by controls: 0 for no effect and ±100 for the full control effect; nearly all actives have a fitted effect of over 45% in size
Procedure, shortened: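 Read-out: CellTiter-Fluor fluorescence after 23 hr at 37 C/5% CO2. Cells: HepG2 double-stable for hCAR and CYP2B6-2.2kb. Compounds tested at 15 concentrations in the presence of CITCO, final concentration 50 nM.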

[5] = molecular target: Nuclear receptor subfamily 1 group I member 3 (Homo sapiens) (UniProt Q14994); experiment: qHTS assay to identify small molecule antagonists of the constitutive androstane receptor (CAR) signaling pathway (AID 1224838);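 note: HepG2 cells stably expressing hCAR with CYP2B6 luciferase reporter stimulated by CITCO; % is set by controls: 0 for no effect and ±100 for the full control effect; nearly all actives have a fitted effect of over 40% in size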
Chain of Nuclear receptor subfamily 1 group I member 3 (Homo sapiens) (Q14994 whole entry, looked up): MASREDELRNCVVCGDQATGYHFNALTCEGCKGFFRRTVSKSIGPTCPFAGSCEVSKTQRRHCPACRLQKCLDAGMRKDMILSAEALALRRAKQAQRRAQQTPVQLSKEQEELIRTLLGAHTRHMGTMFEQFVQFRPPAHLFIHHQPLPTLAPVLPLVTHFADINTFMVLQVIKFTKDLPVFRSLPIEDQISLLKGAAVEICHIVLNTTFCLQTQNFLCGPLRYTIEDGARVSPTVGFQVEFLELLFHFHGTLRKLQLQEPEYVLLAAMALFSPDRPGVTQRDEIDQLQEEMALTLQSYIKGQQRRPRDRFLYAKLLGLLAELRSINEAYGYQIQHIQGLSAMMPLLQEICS
Procedure, shortened: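 Read-out: ONE-Glo luciferase luminescence after 30 min at room temperature. HepG2-CYP2B6-hCAR double-stable cells, compounds in 15-point titration plus 50 nM CITCO final, 24 h at 37 C/5% CO2.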

[6] = molecular target: Nuclear receptor subfamily 1 group I member 3 (Homo sapiens) (UniProt Q14994); experiment: qHTS assay to identify small molecule agonists of the constitutive androstane receptor (CAR) signaling pathway (AID 1224839); note: nearly all actives have a fitted effect of over 15% in size; note: potency is the fitted concentration of half-maximal effect;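 for activation: HepG2 cells stably carrying human CAR and a CYP2B6 luciferase reporter; % is set by controls: 0 for no effect and ±100 for the full control effect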
Procedure, shortened: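 HepG2 cells stably co-transfected with hCAR and a CYP2B6-2.2kb luciferase reporter; compounds at 15 concentrations with 0.75 uM PK11195 present. After 24 hr at 37 C, luciferase read by ONE-Glo luminescence.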

[7] = qHTS assay to identify small molecule antagonists of the estrogen related receptor signaling pathway with the pleiotropic PPARgamma coactivator (PGC) from Tox21 10K library - cell viability counter screen (AID 1224840; active = well fitted cell-killing curve with a large enough effect in the repeat runs, not every such curve was filed as active; note: nearly all actives have a fitted effect of over 40% in size; note: potency is the fitted concentration of half-maximal effect)
Procedure, shortened: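 Fluorescence read-out of CellTiter-Fluor viability reagent, added after cells had been exposed to compound in DMSO for 17.5 h at 37 C; 30 min development at 37 C/5% CO2. Cells: PGC/ERR line, 2,000/well.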

[8] = qHTS assay to identify small molecule agonists of the hypoxia (HIF-1) signaling pathway - cell viability counter screen (AID 1224844; calls by dose curve; note: % is set by controls: 0 for no effect and ±100 for the full control effect; nearly all actives have a fitted effect of over 50% in size)
Procedure, shortened: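 CellTiter-Glo luminescence read-out, 30 min RT, taken in the same wells as the beta-lactamase HRE reporter assay; HRE-bla ME-180 cells, 0.5% dialyzed FBS, 17 hr compound treatment at 37C, 5% CO2.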

[9] = qHTS assay to identify small molecule agonists of H2AX (AID 1224845; active = well fitted activation curve with a large enough effect in the signal ratio in the repeat runs, not every such curve was filed as active; the % refers to the signal ratio; note: % is set by controls: 0 for no effect and ±100 for the full control effect)
Procedure, shortened: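 Wild-type CHO-K1 cells plated overnight, then exposed 3 hr at 37C to compounds at 15 concentrations (0.76% DMSO). Lysed, then HTRF anti-pH2AX(S139)-cryptate/anti-H2AX-d2 detection after 24 hr at room temperature; emissions 665 and 620 nm.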

[10] = qHTS assay to identify small molecule agonists of the hypoxia (HIF-1) signaling pathway (AID 1224846; active = well fitted activation curve with a large enough effect in the signal ratio in the repeat runs, not every such curve was filed as active; the % refers to the signal ratio; note: % is set by controls: 0 for no effect and ±100 for the full control effect)
Procedure, shortened: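 Beta-lactamase FRET read-out (CCF4-AM substrate) from ME-180 cells carrying an HRE-driven bla reporter, after 17 hrs compound exposure at 37C/5% CO2. Cells were seeded at 2,000 per well in 0.5% dialyzed FBS medium and preincubated 5 hrs.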

[11] = qHTS assay to identify small molecule agonists of H2AX - cell viability counter screen (AID 1224847; calls by dose curve; note: nearly all actives have a fitted effect of over 30% in size; note: potency is the fitted concentration of half-maximal effect)
Procedure, shortened: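 CHO-K1 cells plated overnight at 37C, then exposed 3 h at 37C to compounds at 15 concentrations (0.76% DMSO final). Viability by CellTiter-Glo luminescence after 30 min at room temperature.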

[12] = qHTS RealTime-Glo MT Cell Viability Assay in HepG2 cells - 24 hour (AID 1224867); note: nearly all actives have a fitted effect of over 50% in size; note: potency is the fitted concentration of half-maximal effect
Procedure, shortened: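 qHTS, HepG2, 600 cells/well, RealTime-Glo (NanoLuc + prosubstrate) added with cells; 5 h preincubation; DMSO compound addition; 37 C; luminescence at 0/8/16/24/32/40 h.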

[13] = qHTS RealTime-Glo MT Cell Viability Assay in HEK293 cells - 32 hour (AID 1224868); note: nearly all actives have a fitted effect of over 50% in size; note: potency is the fitted concentration of half-maximal effect
Procedure, shortened: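 Assay medium contained NanoLuc luciferase plus cell-permeant prosubstrate, added with HEK293 cells at 600 cells/well. After 5 h at 37 C/5% CO2 compounds were added; plates stayed at 37 C for 40 h with serial luminescence reads.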

[14] = A CellTox Green Cytotoxicity Assay to monitor cytotoxicity in HEK293 cells - 0 hour (AID 1224869); note: % is set by controls: 0 for no effect and ±100 for the full control effect; nearly all actives have a fitted effect of over 50% in size
Procedure, shortened: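 Read-out: fluorescence of a cell-impermeant cyanine dye staining DNA of dead cells, proportional to cytotoxicity. HEK293, 600 cells/well with reagent, compound (23 nL DMSO) added after 5 h; reads at 0, 8, 16, 24, 32, 40 h.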

[15] = molecular target: Thyrotropin receptor (Homo sapiens) (UniProt P16473); experiment: qHTS assay to identify small molecule agonists of the thyroid stimulating hormone receptor (TSHR) signaling pathway (AID 1224843; calls by dose curve; note: nearly all actives have a fitted effect of over 45% in size; note: potency is the fitted concentration of half-maximal effect; for activation: % is set by controls: 0 for no effect and ±100 for the full control effect)
Chain of Thyrotropin receptor (Homo sapiens) (P16473 whole entry, looked up): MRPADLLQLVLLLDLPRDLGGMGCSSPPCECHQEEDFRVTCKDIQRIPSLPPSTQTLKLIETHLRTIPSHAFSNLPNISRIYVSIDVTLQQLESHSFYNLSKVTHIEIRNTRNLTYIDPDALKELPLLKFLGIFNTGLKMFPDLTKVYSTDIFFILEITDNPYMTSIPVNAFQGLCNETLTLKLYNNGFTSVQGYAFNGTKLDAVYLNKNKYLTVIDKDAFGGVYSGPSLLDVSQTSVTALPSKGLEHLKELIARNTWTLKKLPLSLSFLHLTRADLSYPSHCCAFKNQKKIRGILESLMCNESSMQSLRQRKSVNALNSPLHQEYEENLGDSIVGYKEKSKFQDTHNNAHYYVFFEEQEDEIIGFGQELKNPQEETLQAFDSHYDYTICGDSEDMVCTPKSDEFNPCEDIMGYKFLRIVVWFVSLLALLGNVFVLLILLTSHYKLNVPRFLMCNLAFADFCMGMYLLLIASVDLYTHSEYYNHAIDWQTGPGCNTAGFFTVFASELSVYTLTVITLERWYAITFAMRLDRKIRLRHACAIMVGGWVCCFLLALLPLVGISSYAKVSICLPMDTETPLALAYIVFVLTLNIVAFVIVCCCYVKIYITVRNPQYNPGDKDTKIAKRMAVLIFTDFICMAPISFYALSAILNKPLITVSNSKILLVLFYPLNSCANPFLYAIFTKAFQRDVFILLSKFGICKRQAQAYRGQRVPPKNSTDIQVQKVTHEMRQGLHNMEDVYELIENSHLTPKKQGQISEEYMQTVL
Procedure, shortened: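 Using 15 concentrations per compound in triplicate, cAMP production was monitored in TSHR-HEK293 cells after 30 min compound incubation at RT; HTRF reagents followed, with fluorescence intensity recorded after 1 h.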

[16] = qHTS assay to identify small molecule agonists of the estrogen related receptor signaling pathway with the pleiotropic PPARgamma coactivator (PGC) (AID 1224823); note: potency is the fitted concentration of half-maximal effect
Procedure, shortened: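 Luminescence readout (One-Glo, 30 min RT) from PGC/ERR cell line treated 18 h at 37 C with pin-tool-delivered DMSO compound solutions; cells plated 6 h before dosing. Quantitative HTS format.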

[17] = qHTS assay to identify small molecule antagonists of the estrogen related receptor signaling pathway with the pleiotropic PPARgamma coactivator (PGC) from Tox21 10K library (AID 1224841; call rule not given here)
Procedure, shortened: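 Luminescence read-out (One-Glo luciferase reagent, 30 min at room temperature) from PGC/ERR cells exposed to DMSO-dissolved test compounds for 18 h at 37 C; cells, 2,000 per well, had been preincubated 6 h before compound transfer.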

[18] = qHTS assay to identify small molecule agonists of the estrogen related receptor signaling pathway with the pleiotropic PPARgamma coactivator (PGC) from Tox21 10K library (AID 1224842); note: nearly all actives have a fitted effect of over 15% in size; note: potency is the fitted concentration of half-maximal effect
Procedure, shortened: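 PGC/ERR reporter cells (NTP line) were seeded 2,000 per well, rested 6 h at 37 C/5% CO2, then pin-dosed with compounds in DMSO for 18 h at 37 C; luciferase read by One-Glo luminescence after 30 min at room temperature.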

[19] = qHTS assay to identify small molecule antagonists of the estrogen related receptor (ERR) signaling pathway from Tox21 library (AID 1224848)
Procedure, shortened: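 Tox21 10K compounds in DMSO tested for ERR pathway antagonism in NTP's ERR cell line; 18 h, 37 C exposure; ONE-Glo luminescence.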

[20] = qHTS assay to identify small molecule agonists of the estrogen related receptor (ERR) signaling pathway from Tox21 library (AID 1224849; calls by dose curve; note: % is set by controls: 0 for no effect and ±100 for the full control effect; nearly all actives have a fitted effect of over 15% in size); details: ERR reporter cell line, ONE-Glo luciferase, 18 h
Procedure, shortened: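 Luminescence readout (ONE-Glo, 30 min RT) after 18 h compound exposure at 37 C of NTP-supplied ERR reporter cells; cells were plated 6 h before compound addition by pin tool.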

Cc1cc(Cc2ccc(N)c(C)c2)ccc1N
inactive: Potency [1] | Potency [2] | Potency [3] | Potency [4] | Potency [5] | Potency [7] | Potency [8] | Potency [9] | outcome [10] | Potency [11] | Potency [12] | Potency [13] | Potency [14]
active: Potency [6] 48.6 µM

CN(C)c1cccc(O)c1
inactive: Potency [1] | Potency [3] | Potency [4] | Potency [5] | Potency [7] | Potency [15] | Potency [8] | Potency [9] | outcome [10] | Potency [11] | Potency [12] | Potency [13] | Potency [14]
active: Potency [2] 31.7 µM | Potency [6] 62.1 µM

CC1=CC[C@H]2C[C@@H]1C2(C)C
inactive: Potency [1] | Potency [2] | Potency [3] | Potency [4] | Potency [7] | Potency [15] | Potency [8] | Potency [9] | outcome [10] | Potency [11] | Potency [12] | Potency [13] | Potency [14]

O=c1c(-c2ccc(O)cc2)coc2cc(O)ccc12
inactive: Potency [3] | Potency [4] | Potency [5] | Potency [7] | Potency [17] | Potency [15] | Potency [8] | Potency [11] | Potency [19] | Potency [12] | Potency [14]
active: Potency [16] 20.3 µM | Potency [2] 24.9 µM and 12.6 µM | Potency [6] 15.2 µM and 10.9 µM | Potency [18] 24.1 µM and 27.3 µM | activity change, positive = activation ([20]; at 92.4 µM (top of the series)) 150% and 64.9%

NCCNCCNCCNCCN
inactive: Potency [1] | Potency [2] | Potency [3] | Potency [4] | Potency [5] | Potency [6] | Potency [7] | Potency [17] | Potency [18] | Potency [15] | Potency [8] | outcome [10] | Potency [11] | Potency [19] | Potency [12] | Potency [13] | Potency [14]

Clc1ccc(Cl)c(Cl)c1Cl
inactive: Potency [1] | Potency [2] | Potency [3] | Potency [4] | Potency [5] | Potency [6] | Potency [7] | Potency [15] | Potency [8] | Potency [9] | outcome [10] | Potency [11] | Potency [12] | Potency [13] | Potency [14]

Cc1cc(=O)[nH]c(C(C)C)n1
inactive: Potency [1] | Potency [2] | Potency [3] | Potency [4] | Potency [5] | Potency [6] | Potency [7] | Potency [17] | Potency [18] | Potency [15] | Potency [8] | outcome [10] | Potency [11] | Potency [19] | activity change, positive = activation ([20]; at 92.4 µM (top of the series)) 2.86% and -3.8% | Potency [12] | Potency [13] | Potency [14]

CC(C)Cc1ccccc1
inactive: Potency [1] | Potency [2] | Potency [3] | Potency [4] | Potency [7] | Potency [15] | Potency [8] | Potency [9] | outcome [10] | Potency [11] | Potency [12] | Potency [13] | Potency [14]

Nc1c(S(=O)(=O)O)cc(Br)c2c1C(=O)c1ccccc1C2=O
active: Potency [2] 35.6 µM
inactive: Potency [7] | Potency [15] | Potency [8] | outcome [10] | Potency [11] | Potency [12] | Potency [13] | Potency [14]
inactive and 24.3 µM (active): Potency [1]

CCC(C)C=O (configuration not stated)
inactive and 3.47 µM (active): Potency [13]
inactive: Potency [1] | Potency [2] | Potency [3] | Potency [5] | Potency [6] | Potency [7] | Potency [8] | outcome [10] | Potency [11] | Potency [12] | Potency [14]
4.32 µM (active) and inactive: Potency [15]

CCCCCCCCCCCCN
inactive and 24.5 µM (active): Potency [12]
inactive and 7.7 µM (active): Potency [1]
inactive: Potency [2] | Potency [5] | Potency [6] | Potency [15] | Potency [8] | outcome [10] | Potency [14]
inactive and 43.6 µM (active): Potency [13]
inactive and 20.1 µM (active): Potency [11]
inactive and 12.2 µM (active): Potency [7]

O=[N+]([O-])c1cccc(Cl)c1
inactive: Potency [1] | Potency [2] | Potency [3] | Potency [7] | Potency [17] | Potency [18] | Potency [8] | Potency [9] | outcome [10] | Potency [11] | Potency [19] | Potency [12] | Potency [13] | Potency [14]
6.74 µM (active) and inactive: Potency [15]

CCOC(=O)[C@H](CCc1ccccc1)N[C@@H](C)C(=O)N1Cc2ccccc2C[C@H]1C(=O)O
inactive: Potency [1] | Potency [2] | Potency [3] | Potency [5] | Potency [6] | Potency [7] | Potency [17] | Potency [18] | Potency [8] | Potency [9] | outcome [10] | Potency [11] | Potency [19] | activity change, positive = activation ([20]; at 42.5 µM (top of the series)) -3.47% | activity change, positive = activation ([20]; at 92.4 µM (top of the series)) -6.49% | Potency [12] | Potency [13] | Potency [14]

C[C@@H]1O[C@@H](OC[C@H]2O[C@@H](Oc3c(-c4ccc(O)c(O)c4)oc4cc(O)cc(O)c4c3=O)[C@H](O)[C@@H](O)[C@@H]2O)[C@H](O)[C@H](O)[C@H]1O
inactive: Potency [1] | Potency [2] | Potency [3] | Potency [5] | Potency [6] | Potency [7] | Potency [15] | Potency [8] | outcome [10] | Potency [11] | Potency [12] | Potency [13] | Potency [14]

O=C1CCCCC1
inactive: Potency [1] | Potency [2] | Potency [3] | Potency [5] | Potency [6] | Potency [7] | Potency [17] | Potency [18] | Potency [8] | Potency [9] | outcome [10] | Potency [11] | Potency [19] | activity change, positive = activation ([20]; at 92.4 µM (top of the series)) -2.85% and -5.66% | Potency [12] | Potency [13] | Potency [14]

c1ccc2[nH]cnc2c1
inactive: Potency [1] | Potency [2] | Potency [3] | Potency [5] | Potency [6] | Potency [7] | Potency [8] | Potency [9] | outcome [10] | Potency [11] | Potency [12] | Potency [13] | Potency [14]

From PubChem BioAssay (Tox21)
